In ChEMBL document CHEMBL3988442, “University of Dundee, Small-Polar-MMV Screening Library” (2021):
For some assays here: Potency and affinity values are given separately.

What was measured:
Parameters in all cases: scale not given: direction of the effect not stated beside the values
[1] = target: Protein translocase subunit SecA (Escherichia coli (strain K12)) (UniProt P10408); experiment: Assay to Identify E. coli SecA ATPase Inhibitors; type: functional; conditions: 30 µM
[2] = target: T1, Ubiquitin-activating enzyme e1, putative (Leishmania donovani (strain BPK282A1)) (UniProt E9BSI1); experiment: Leishmania donovani Ubiquitin Activating Enzyme (LdE1); type: functional; conditions: 30 µM
T1 sequence (whole entry): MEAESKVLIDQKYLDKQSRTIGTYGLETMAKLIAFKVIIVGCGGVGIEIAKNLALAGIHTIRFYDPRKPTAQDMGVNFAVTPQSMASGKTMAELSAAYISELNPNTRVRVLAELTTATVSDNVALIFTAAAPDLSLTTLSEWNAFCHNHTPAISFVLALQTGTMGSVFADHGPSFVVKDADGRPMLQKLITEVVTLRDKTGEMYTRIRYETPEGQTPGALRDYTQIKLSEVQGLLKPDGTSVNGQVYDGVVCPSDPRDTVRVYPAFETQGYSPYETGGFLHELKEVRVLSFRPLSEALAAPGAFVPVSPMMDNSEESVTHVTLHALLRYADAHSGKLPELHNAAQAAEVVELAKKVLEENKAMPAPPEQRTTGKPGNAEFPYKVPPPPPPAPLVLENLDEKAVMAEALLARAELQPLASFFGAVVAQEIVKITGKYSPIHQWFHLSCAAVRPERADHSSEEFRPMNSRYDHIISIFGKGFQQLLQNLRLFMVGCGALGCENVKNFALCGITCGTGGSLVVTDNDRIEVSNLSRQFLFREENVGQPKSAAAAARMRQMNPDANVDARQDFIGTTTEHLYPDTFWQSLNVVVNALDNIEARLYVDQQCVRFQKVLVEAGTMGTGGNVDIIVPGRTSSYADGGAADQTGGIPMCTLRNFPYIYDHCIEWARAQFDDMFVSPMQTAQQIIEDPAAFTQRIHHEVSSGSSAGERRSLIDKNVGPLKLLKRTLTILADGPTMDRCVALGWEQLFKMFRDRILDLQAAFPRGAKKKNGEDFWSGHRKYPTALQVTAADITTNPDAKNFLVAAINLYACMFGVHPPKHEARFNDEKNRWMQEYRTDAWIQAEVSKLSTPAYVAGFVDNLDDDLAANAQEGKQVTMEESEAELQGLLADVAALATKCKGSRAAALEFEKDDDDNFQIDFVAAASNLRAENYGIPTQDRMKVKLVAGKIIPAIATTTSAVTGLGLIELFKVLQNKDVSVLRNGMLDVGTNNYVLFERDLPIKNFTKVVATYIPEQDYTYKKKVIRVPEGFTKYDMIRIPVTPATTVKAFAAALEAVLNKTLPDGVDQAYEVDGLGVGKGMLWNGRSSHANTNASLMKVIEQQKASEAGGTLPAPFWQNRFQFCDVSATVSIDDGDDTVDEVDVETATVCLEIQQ

[3] = target: Sialic acid-binding Ig-like lectin 9 (Homo sapiens) (UniProt Q9Y336); experiment: Hs-Siglec9 ALPHAscreen SOP 20170721; conditions: 10 µM
Trypanosoma cruzi = experiment: Trypanosoma cruzi phosphomannomutase and mannose-1-phosphate guanylyltransferase assay; type: functional; conditions: 10 µM
[4] = target: T2, Arginase-2, mitochondrial (Homo sapiens) (UniProt P78540); experiment: in vitro enzyme assay to detect the production of urea directly proportional to the activity of Arginase II; type: functional; conditions: 33.3 µM; further: in the data most compounds retested in dose-response had high values
T2 sequence (whole entry): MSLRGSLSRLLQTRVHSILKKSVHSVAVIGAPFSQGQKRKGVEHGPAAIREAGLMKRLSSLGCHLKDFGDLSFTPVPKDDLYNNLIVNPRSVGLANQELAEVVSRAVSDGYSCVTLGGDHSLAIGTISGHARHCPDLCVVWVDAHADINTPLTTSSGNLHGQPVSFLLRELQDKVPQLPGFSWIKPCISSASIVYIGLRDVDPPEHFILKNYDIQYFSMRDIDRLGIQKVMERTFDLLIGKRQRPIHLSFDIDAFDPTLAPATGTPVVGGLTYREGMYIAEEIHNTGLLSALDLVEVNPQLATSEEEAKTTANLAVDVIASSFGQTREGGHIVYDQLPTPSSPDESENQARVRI

[5] = target: T3, Proteasome subunit beta (Trypanosoma cruzi) (UniProt O96673); experiment: Trypanosoma cruzi proteasome chymotrypsin-like activity (TcProtChymo) assay.; further: in the data most compounds retested in dose-response had high values; type: functional; conditions: 9.37 µM
T3 sequence (whole entry): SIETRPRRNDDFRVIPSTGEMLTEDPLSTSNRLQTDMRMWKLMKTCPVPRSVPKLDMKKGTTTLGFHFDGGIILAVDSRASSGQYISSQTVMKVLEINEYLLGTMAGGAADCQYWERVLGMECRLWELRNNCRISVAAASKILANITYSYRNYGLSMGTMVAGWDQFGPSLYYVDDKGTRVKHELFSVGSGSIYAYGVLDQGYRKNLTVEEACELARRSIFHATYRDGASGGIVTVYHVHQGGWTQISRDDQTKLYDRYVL

Homo sapiens = species: Homo sapiens; experiment: To identify inhibition of the IFN signalling (Jak-Stat) pathway via expression of an eGFP reporter gene under the control of an IFN-stimulated response element (ISRE) containing MxA promoter.; type: functional; conditions: 30 µM
[6] = target: T4, Tyrosyl-tRNA synthetase, putative (Trypanosoma cruzi (strain CL Brener)) (UniProt Q4DSP6); experiment: Trypanosoma cruzi tyrosyl tRNA synthetase (TcYRS) _High Tyrosine SOP; type: functional; conditions: 30 µM; further: in the data most compounds retested in dose-response had high values
T4 sequence (whole entry): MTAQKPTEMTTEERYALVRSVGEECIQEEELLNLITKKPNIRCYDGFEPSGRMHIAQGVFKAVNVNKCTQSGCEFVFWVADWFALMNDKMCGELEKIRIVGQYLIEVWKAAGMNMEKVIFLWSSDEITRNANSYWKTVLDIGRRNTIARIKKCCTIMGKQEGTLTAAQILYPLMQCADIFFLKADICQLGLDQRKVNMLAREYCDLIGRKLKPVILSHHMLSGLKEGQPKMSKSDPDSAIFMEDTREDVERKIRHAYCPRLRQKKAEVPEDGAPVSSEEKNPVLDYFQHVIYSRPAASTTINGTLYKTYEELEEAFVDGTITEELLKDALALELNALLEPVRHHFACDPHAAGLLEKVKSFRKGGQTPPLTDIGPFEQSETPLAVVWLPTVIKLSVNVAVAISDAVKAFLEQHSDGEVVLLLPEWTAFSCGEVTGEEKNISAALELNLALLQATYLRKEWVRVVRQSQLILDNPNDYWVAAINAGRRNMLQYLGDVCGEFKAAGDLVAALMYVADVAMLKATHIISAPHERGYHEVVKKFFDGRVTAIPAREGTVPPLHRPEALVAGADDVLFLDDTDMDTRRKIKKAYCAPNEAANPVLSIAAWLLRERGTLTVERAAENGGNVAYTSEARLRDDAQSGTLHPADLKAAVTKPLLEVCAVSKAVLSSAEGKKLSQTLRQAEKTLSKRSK

[7] = target: T4, Tyrosyl-tRNA synthetase, putative (Trypanosoma cruzi (strain CL Brener)); experiment: Trypanosoma cruzi tyrosyl tRNA synthetase (TcYRS) SOP; type: functional; conditions: 30 µM
[8] = target: Chromo domain-containing protein 1 (Saccharomyces cerevisiae (strain ATCC 204508 / S288c) (Baker's yeast)) (UniProt P32657); experiment: ScCHD-1 Enzyme Inhibition Assay; type: functional; conditions: 30 µM; further: in the data most compounds retested in dose-response had high values
Sequence of Chromo domain-containing protein 1 (Saccharomyces cerevisiae (strain ATCC 204508 / S288c) (Baker's yeast)) (P32657 whole entry, the tested form may be a part): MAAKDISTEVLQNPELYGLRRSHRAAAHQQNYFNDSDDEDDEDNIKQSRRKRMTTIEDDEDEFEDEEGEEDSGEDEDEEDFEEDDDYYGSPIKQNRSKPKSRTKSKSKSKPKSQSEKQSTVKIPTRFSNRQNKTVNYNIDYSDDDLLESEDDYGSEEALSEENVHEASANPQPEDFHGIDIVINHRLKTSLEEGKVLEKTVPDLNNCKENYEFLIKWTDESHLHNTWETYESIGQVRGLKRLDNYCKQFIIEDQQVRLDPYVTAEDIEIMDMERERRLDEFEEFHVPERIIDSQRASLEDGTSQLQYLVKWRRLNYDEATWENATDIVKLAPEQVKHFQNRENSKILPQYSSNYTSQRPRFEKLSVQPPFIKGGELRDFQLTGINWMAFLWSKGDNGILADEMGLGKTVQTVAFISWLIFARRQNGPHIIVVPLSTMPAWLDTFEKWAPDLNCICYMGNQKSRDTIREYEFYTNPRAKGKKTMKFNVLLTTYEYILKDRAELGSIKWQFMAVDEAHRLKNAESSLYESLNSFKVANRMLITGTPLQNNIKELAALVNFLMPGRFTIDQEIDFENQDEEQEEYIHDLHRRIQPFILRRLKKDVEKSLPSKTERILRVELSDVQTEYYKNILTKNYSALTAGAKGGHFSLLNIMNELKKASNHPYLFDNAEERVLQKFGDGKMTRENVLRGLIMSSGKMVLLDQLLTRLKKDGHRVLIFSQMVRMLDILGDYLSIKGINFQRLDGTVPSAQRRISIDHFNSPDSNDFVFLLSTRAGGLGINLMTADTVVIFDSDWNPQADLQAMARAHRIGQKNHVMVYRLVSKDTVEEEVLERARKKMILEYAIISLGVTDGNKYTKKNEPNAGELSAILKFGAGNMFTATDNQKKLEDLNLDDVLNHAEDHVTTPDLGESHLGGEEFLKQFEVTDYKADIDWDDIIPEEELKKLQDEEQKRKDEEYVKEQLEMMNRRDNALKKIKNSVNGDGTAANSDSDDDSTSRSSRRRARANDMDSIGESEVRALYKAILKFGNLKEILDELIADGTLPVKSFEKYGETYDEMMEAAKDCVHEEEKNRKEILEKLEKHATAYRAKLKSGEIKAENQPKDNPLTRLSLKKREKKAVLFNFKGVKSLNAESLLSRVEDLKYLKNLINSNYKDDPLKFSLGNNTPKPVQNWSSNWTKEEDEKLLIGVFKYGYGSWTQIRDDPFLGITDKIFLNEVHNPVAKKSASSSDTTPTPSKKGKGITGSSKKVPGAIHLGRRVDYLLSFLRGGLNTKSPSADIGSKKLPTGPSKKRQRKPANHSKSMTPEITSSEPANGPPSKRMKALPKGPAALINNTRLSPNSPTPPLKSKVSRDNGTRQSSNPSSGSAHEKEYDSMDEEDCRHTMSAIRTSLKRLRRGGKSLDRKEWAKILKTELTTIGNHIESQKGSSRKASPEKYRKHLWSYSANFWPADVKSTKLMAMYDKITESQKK

Sequence of Protein translocase subunit SecA (Escherichia coli (strain K12)) (P10408 whole entry): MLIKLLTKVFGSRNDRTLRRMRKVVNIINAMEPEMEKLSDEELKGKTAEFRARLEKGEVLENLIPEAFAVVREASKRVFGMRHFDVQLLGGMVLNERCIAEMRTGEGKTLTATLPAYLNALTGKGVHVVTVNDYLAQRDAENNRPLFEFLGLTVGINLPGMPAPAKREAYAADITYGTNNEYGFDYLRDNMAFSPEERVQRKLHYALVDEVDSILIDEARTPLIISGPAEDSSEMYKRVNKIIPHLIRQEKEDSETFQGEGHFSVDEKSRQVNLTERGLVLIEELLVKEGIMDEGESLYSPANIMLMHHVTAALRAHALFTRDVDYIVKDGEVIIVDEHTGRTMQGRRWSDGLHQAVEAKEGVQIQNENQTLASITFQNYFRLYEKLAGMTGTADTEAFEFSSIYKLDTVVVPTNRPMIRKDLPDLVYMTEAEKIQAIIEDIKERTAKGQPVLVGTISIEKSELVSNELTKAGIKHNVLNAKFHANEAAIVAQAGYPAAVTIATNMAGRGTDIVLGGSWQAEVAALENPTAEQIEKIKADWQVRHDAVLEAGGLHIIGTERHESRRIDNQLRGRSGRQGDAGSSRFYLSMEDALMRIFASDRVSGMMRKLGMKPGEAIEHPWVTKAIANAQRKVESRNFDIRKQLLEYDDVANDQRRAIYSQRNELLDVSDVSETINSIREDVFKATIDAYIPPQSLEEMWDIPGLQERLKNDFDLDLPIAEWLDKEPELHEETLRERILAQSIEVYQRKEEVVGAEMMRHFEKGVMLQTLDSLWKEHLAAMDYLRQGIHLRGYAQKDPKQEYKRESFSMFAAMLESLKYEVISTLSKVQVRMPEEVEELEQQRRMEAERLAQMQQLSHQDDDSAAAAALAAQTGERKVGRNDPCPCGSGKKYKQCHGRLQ
Sequence of Sialic acid-binding Ig-like lectin 9 (Homo sapiens) (Q9Y336 whole entry): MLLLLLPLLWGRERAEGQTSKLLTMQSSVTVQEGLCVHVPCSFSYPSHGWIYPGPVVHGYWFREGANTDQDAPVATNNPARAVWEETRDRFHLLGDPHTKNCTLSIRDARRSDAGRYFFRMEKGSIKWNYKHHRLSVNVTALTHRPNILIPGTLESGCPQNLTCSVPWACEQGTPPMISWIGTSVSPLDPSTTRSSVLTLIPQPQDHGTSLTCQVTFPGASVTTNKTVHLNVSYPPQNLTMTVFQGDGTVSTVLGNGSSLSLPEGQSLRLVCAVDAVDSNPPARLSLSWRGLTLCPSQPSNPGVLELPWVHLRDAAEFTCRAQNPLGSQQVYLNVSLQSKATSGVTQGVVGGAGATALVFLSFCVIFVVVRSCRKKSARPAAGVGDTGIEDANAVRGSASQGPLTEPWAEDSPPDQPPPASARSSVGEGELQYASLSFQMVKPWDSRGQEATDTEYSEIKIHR

| Structure (SMILES) | Percent Effect [1] [%] | Percent Effect [2] [%] | Percent Effect [3] [%] | Percent Effect (Trypanosoma cruzi) [%] | Percent Effect [4] [%] | Percent Effect [5] [%] | Percent Effect (Homo sapiens) [%] | Percent Effect [6] [%] | Percent Effect [7] [%] | Percent Effect [8] [%] |
| --- | --- | --- | --- | --- | --- | --- | --- | --- | --- | --- |
| CN(C)Cc1ccc(C2CCCCN2C(=O)c2cccc(CO)n2)cc1 (stereo not given) | -5.85 | 13.5 | 26.3 | 9.8 | 23.4 | 9.25 | 8.84 | 6.92 | 14.6 | 80.3 |
| CN(C)c1cc(C(=O)N2CCCC(n3cccn3)C2)ccn1 (stereo not given) | -2.71 | 5.13 | 3.76 | 1.97 | 3.69 | 2.47 | 18.3 | -4.31 | 18.1 | -3.29 |
| O=C(NCCn1ccnc1)N1CCN(Cc2cccs2)CC1 | 2.19 | 18.2 | -6.1 | -9.14 | 2.66 | 21.9 | 12.6 | 4.9 | 16.5 | -9.63 |
| CNC(=O)c1cccnc1Oc1ccccc1 | -2.06 | 19.5 | 16.3 | 5.07 | 0 | 13.5 | 10 | 4.83 | 12.5 | -9.58 |
| Cn1cnc2c1CCN(CCS(=O)(=O)c1ccccc1)C2 | -3.11 | 2.67 | 3.94 | 2.21 | -5.32 | 3.48 | 20.9 | 0.526 | 5.13 | -6.73 |
| CCNC(=O)N1CCN(C(=O)c2cc(Cl)cc3cccnc23)CC1 | -1.06 | 0 | 3.31 | -1.03 | 3.28 | 7.93 | 6.48 | -0.478 | -1.21 | 2.64 |
| CC(O)CN1CCC(CNCc2ccccc2OC(F)(F)F)CC1 (stereo not given) | -4.07 | 10.3 | -7.91 | 7.98 | -1.64 | 9.81 | 2.5 | 0.478 | 10.8 | -0.0569 |
| Cc1cc(S(=O)(=O)N2CCc3ccc(F)cc32)cc(C(=O)O)c1C | -5.32 | 0 | 7.12 | -1.81 | -3.99 | 6.87 | -3.81 | -15.3 | -28.2 | -9.5 |
| COc1ccc(CN2CCN(C(C)c3nc(C4CC4)no3)CC2)cc1 (stereo not given) | -1.5 | 12.8 | 2.49 | 3.29 | -9.43 | 7.76 | 26.9 | 3.35 | 10.8 | -7.9 |
| COC(=O)CC(c1ccc(OC)c(OC)c1)c1oc(C)cc(=O)c1O (stereo not given) | -11 | 2.7 | 0.92 | -4.75 | -10.1 | 4.45 | 14.4 | -0.532 | -2.44 | -0.871 |
| CCSCCC(=O)NS(=O)(=O)c1ccc2c(c1)OCCO2 | -2 | 10.3 | -9.92 | -1.97 | 1.23 | 4.69 | 9.19 | 2.39 | 10.8 | -1.85 |
